Measured values taken from PubChem BioAssay.
“And” between values parts separate entries of the source, which are not always exact repeats. Equal values may be shown once. Inconclusive results are not listed. The source made the active and inactive calls. Unless noted, cut-off not given; nearly all actives show AC50 up to about 26 µM.

What was measured:
[1] = growth inhibition of DIPG glioma cells, dose response, cell-based, SU-DIPG-XVII, MIPE5.0, CellTiter-Glo, qHTS (AID 1347060); conditions: SU-DIPG-XVII viability, CellTiter-Glo ATP luminescence;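 on AC50: cells exposed to compound for 48 hours before viability readout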
[2] = growth inhibition of DIPG glioma cells, dose response, cell-based, SU-DIPG-IV, MIPE4.0, CellTiter-Glo, qHTS (AID 1347063; cut-off not given, nearly all actives have AC50 up to about 30 µM;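 further: compound exposure lasted 48 hours before the viability readout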); conditions: SU-DIPG-IV viability, CellTiter-Glo ATP luminescence
[3] = growth inhibition of DIPG glioma cells, dose response, cell-based, SU-DIPG-XIII, MIPE5.0, CellTiter-Glo, qHTS (AID 1347064; cut-off not given, nearly all actives have AC50 up to about 23 µM;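 on AC50: cells exposed to compound for 48 hours before the viability read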); conditions: SU-DIPG-XIII viability, CellTiter-Glo ATP luminescence
[4] = SU-DIPG-VI glioma cell viability, MIPE4.0 library, CellTiter-Glo luminescence, qHTS (AID 1347066; cut-off not given, nearly all actives have AC50 up to about 30 µM;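 further: cells exposed to compound for 48 hours before readout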); conditions: CellTiter-Glo ATP luminescence
[5] = SU-DIPG-XXV glioma cell viability, MIPE5.0 library, qHTS (AID 1347068; cut-off not given, nearly all actives have IC50 up to about 30 µM;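 on IC50: cells exposed to compound for 48 hours before viability readout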)
[6] = viability loss in pontine glioma line – cell-based, SU-DIPG-XXV, MIPE5.0, CellTiter-Glo, qHTS, dose response (AID 1347065); conditions: CellTiter-Glo ATP luminescence;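 further: cells exposed to compound for 48 hours before ATP readout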
[7] = JHH-DIPG-1 glioma cell viability, MIPE5.0 library, CellTiter-Glo luminescence, qHTS (AID 1347067); conditions: JHH-DIPG-1 glioma viability, CellTiter-Glo ATP luminescence;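 further: cells exposed to compound for 48 hours before readout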
[8] = liver-stage malaria parasite growth inhibition, primary screen, cell-based, HepG2, luciferase luminescence, HepG2 viability (AID 624349; in the data active means parasite load remaining mostly below about 12%, no sharp cut-off; inactive means mostly above about 10%;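 further: 100% = mean of DMSO negative control wells on the same plate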); conditions: P. berghei liver stage in HepG2, luciferase luminescence, concentration not given here; parasite load remaining: stronger effect = lower value; viability: measured here: HepG2 viability without parasites
[9] = sensitizers of A549 cells to miR-34 induction, primary screen, imaging, A549 dox-inducible miR-34, nuclei and caspase counts (AID 1347080;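 active means compounds whose cell count with miR-34 switched on is under 0.7 times the count with it off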); conditions: A549 miR-34 inducible, Hoechst nuclei count, 48 h
[10] = survival rescue of mitochondrial mutant cells in low glucose, primary screen, MELAS cybrids, Rieske KO mouse fibroblasts, CellTiter-Glo (AID 1508586;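 active means mean z-score across replicates of 1.96 or higher in either the MELAS or the Rieske mutant cell line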;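 further: z relative to plate mean and SD of compound and empty wells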)
[11] = molecular target: NAD(+) hydrolase SARM1 (Homo sapiens) (UniProt Q6SZW1); experiment: SARM1 TIR NADase inhibitors, cell lysate, NAD-Glo luminescence (AID 1508614;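 active means compound whose remaining NAD level is above about 45 nM, limit read from the data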); conditions: SAM-TIR HEK293T lysate NADase, at 1 µM, stronger effect = higher value
Chain of NAD(+) hydrolase SARM1 (Homo sapiens) (Q6SZW1 whole entry, looked up): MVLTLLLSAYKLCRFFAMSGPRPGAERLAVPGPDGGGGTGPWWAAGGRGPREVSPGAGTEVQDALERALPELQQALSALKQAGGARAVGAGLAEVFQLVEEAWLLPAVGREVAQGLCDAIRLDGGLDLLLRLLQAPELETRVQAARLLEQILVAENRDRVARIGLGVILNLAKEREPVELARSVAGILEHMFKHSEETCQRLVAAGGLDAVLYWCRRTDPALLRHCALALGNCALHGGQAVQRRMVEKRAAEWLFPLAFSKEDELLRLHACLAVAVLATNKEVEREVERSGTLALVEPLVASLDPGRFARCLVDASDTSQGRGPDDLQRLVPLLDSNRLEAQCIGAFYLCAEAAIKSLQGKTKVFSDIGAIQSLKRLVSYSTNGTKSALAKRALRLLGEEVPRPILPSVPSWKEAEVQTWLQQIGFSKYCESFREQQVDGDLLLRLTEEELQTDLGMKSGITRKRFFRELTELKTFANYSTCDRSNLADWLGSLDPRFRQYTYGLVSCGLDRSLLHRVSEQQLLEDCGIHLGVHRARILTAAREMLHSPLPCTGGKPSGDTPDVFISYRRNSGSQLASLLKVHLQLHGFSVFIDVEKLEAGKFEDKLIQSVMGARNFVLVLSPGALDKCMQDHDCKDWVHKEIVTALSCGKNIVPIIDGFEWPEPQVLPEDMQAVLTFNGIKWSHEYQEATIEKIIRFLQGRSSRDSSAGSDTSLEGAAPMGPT

[12] = viability rescue of complex I mutant cybrids, primary screen, cell-based, galactose medium, ATP luminescence (AID 1645843;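 active means z-score of at least 1.8 in each of two replicates, scored against plate mean and spread of sample wells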;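 further: positive z means more ATP and so rescue of galactose-driven cybrid death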); conditions: complex I mutant cybrid cells, 72 h, stronger effect = higher value
[13] = modifiers of HSF1 nuclear foci, imaging, Selleck Cancer Library (AID 1347162; in the data active means plate-normalised HSF1 focus index below about 0.46); conditions: human cells, at 10 µM; SSMD: measured here: HSF1 foci SSMD mean; cell count: measured here: cell number; plate-normalised HSF1 focus index: stronger effect = lower value
[14] = ovarian cancer cell viability with rucaparib, profiling panel, oncology-focused library, rucaparib conditional (AID 1508598;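 active means normalized viability below 100% at a tested concentration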); conditions: patient-derived ovarian cancer cells, CellTiter-Glo viability, 144 h, stronger effect = lower value
[15] = stronger effect = lower value, cell number ratio, induced over uninduced
[16] = measured here: relative caspase fold change +Dox/-Dox
[17] = measured here: total cells with miR-34 induction, stronger effect = lower value
[18] = measured here: total cells without miR-34 induction
[19] = MELAS cybrid survival, CellTiter-Glo 48 h, stronger effect = higher value
[20] = Rieske KO mouse fibroblast survival, CellTiter-Glo 72 h

CNc1nc(Nc2ccc(C(=O)N3CCOCC3)cc2OC)ncc1Cl
inactive: outcome [1] | outcome [2] | outcome [3] | outcome [4] | outcome [5]

CN(C)CC(=O)N1CCC(c2ccc(NC(=O)c3ncc(C#N)[nH]3)c(C3=CCCCC3)c2)CC1
active: AC50 [1] 23.5 µM | AC50 [2] 20.9 µM | AC50 [6] 20.9 µM | AC50 [4] 18.7 µM
inactive: outcome [7] | outcome [5]

Nc1cccc(-c2cc3c(Oc4cccc(O)c4)ncnc3[nH]2)c1
active: AC50 [1] 1.66 µM | AC50 [2] 11.8 µM | AC50 [3] 4.68 µM | AC50 [6] 5.25 µM | IC50 [5] 8.33 µM
1790: cell count [9, 17]
inactive: parasite load remaining [8] 28.2% | fold change [9, 15] 1.45 | z-score [10, 19] 0.0499
64.3%: viability [8]
0.507: fold change [9, 16]
-2.88: z-score [10, 20]
1240: cell count [9, 18]

CC(C)(O)CC(=O)NCCn1ccc2ncnc(Nc3ccc(Oc4cccc(C(F)(F)F)c4)c(Cl)c3)c21
8120: cell count [9, 17]
0.83: z-score [10, 20]
8420: cell count [9, 18]
active: AC50 [1] 18.6 µM | AC50 [2] 26.4 µM | AC50 [6] 26.3 µM | AC50 [7] 20.9 µM | IC50 [5] 23.5 µM
0.647: fold change [9, 16]
inactive: fold change [9, 15] 0.965 | z-score [10, 19] -0.328

Cc1nc([C@](C)(O)CO)sc1-c1cnc(N)c(O[C@H](C)c2cc(F)ccc2-n2nccn2)c1
active: AC50 [1] 8.33 µM | AC50 [3] 1.48 µM | AC50 [6] 2.63 µM

CC[C@H](CC#N)OC(=O)N[C@@H](C)c1cccc(NC(=O)Nc2ccc(-c3cnco3)c(OC)c2)c1
active: AC50 [1] 0.525 µM | AC50 [2] 1.32 µM | AC50 [6] 0.468 µM | AC50 [7] 2.63 µM | IC50 [5] 14.8 µM

CC(=O)Oc1cc2c(s1)CCN(C(C(=O)C1CC1)c1ccccc1F)C2 (centres undefined)
active: AC50 [2] 16.6 µM
inactive: outcome [1] | outcome [6] | outcome [7] | outcome [5] | fold change [9, 15] 0.891 and 0.933 | z-score [10, 19] -1.04 and -0.446 | remaining NAD [11] 10 nM | z-score [12] -1.04
-0.245 and 0.545: z-score [10, 20]
0.621 and 0.805: fold change [9, 16]
7600 and 7230: cell count [9, 17]
8520 and 7750: cell count [9, 18]

O=C1NC(=O)[C@@H](c2cn3c4c(cccc24)CCC3)[C@@H]1c1c[nH]c2ccccc12
active: AC50 [1] 1.05 µM | AC50 [2] 13.2 µM | AC50 [6] 1.48 µM | AC50 [4] 23.5 µM

CN1c2ccccc2C(=O)N2CCc3c([nH]c4ccccc34)C21 (centres undefined)
inactive: outcome [2] | outcome [4]
active: AC50 [1] 2.95 µM | AC50 [6] 2.35 µM | AC50 [7] 5.25 µM

Cc1cc(-c2nc3cc(F)ccc3s2)ccc1NC(=O)[C@@H](N)CCCCN
active: AC50 [1] 20.9 µM | AC50 [3] 20.9 µM

COc1cc(OC)cc(N(CCNC(C)C)c2ccc3ncc(-c4cnn(C)c4)nc3c2)c1
active: AC50 [1] 0.0661 µM | AC50 [3] 0.0661 µM | AC50 [6] 0.0833 µM

Clc1ccc2ncc(-c3cccc(NC4CNC4)n3)n2c1
inactive: outcome [1] | outcome [7] | outcome [5]
active: AC50 [2] 26.4 µM

Nc1ncc(C(=O)NC2CN(C(=O)C3CC3)C2)c2ccc(-c3cccc(F)c3)nc12
inactive: outcome [1] | outcome [3]

CC[C@@H]([C@H](C)O)n1ncn(-c2ccc(N3CCN(c4ccc(OCC5CO[C@@](Cn6cncn6)(c6ccc(F)cc6F)C5)cc4)CC3)cc2)c1=O (some centres undefined)
inactive: outcome [4]
active: AC50 [1] 18.6 µM | AC50 [2] 14.8 µM

N#C/C(=C1/Nc2ccccc2S1)c1ccnc(OCc2ccc(CN3CCOCC3)cc2)n1
active: AC50 [1] 14.8 µM | AC50 [2] 0.0209 µM | AC50 [3] 14.8 µM | AC50 [4] 0.743 µM | AC50 [7] 20.9 µM

CC(C)(C)NC(=O)c1cncn1C1CCN(c2ccc(-c3nnc(C(F)(F)F)o3)cn2)CC1
active: AC50 [1] 10.5 µM | AC50 [3] 5.9 µM | AC50 [6] 1.48 µM

c1ccc(-c2cc(CCC3CCNCC3)c3ccccc3n2)cc1
active: AC50 [1] 23.5 µM | AC50 [3] 23.5 µM | AC50 [6] 23.5 µM

C[C@@H]1Cc2c([nH]c3ccccc23)[C@@H](c2c(F)cc(/C=C/C(=O)O)cc2F)N1CC(C)(C)F
inactive: outcome [1] | outcome [3]

Cc1c[nH]c2ncnc(N3CCC(CN)(C(=O)Nc4cccc(OC(=O)N(C)C)c4)CC3)c12
active: AC50 [3] 11.8 µM | AC50 [6] 16.6 µM
inactive: outcome [1]

CS(=O)(=O)N1CCc2c(-c3cnc(N)nc3)nc(N3CCOCC3)nc21
3180: cell count [9, 17] | cell count [9, 18]
active: AC50 [1] 1.86 µM | AC50 [2] 0.148 µM | AC50 [3] 1.18 µM | AC50 [6] 0.525 µM | IC50 [5] 0.934 µM | z-score [10, 19] 3.23 | viability ([14]; at 0.00488 µM, OCI-C5x cells, with rucaparib 10 µM, 100% = cells with rucaparib alone) 96.5% | viability ([14]; at 0.0781 µM, OCI-C5x cells, with rucaparib 10 µM, 100% = cells with rucaparib alone) 87.7% | viability ([14]; at 0.313 µM, OCI-C5x cells, with rucaparib 10 µM, 100% = cells with rucaparib alone) 91.8% | viability ([14]; at 1.25 µM, OCI-C5x cells, with rucaparib 10 µM, 100% = cells with rucaparib alone) 75.9% | viability ([14]; at 1.25 µM, OCI-P5x cells, with rucaparib 20 µM, 100% = cells with rucaparib alone) 66.8% | viability ([14]; at 1.25 µM, OCI-P5x cells, without rucaparib) 97% | viability ([14]; at 5 µM, OCI-C5x cells, with rucaparib 10 µM, 100% = cells with rucaparib alone) 39.2% | viability ([14]; at 5 µM, OCI-C5x cells, without rucaparib) 56% | viability ([14]; at 5 µM, OCI-P5x cells, with rucaparib 20 µM, 100% = cells with rucaparib alone) 16% | viability ([14]; at 5 µM, OCI-P5x cells, without rucaparib) 16.9%
0.485: fold change [9, 16]
inactive: fold change [9, 15] 0.998 | plate-normalised HSF1 focus index [13] 0.883 | viability ([14]; at 0.000305 µM, OCI-C5x cells, with rucaparib 10 µM, 100% = cells with rucaparib alone) 100% | viability ([14]; at 0.000305 µM, OCI-C5x cells, without rucaparib) 117% | viability ([14]; at 0.000305 µM, OCI-P5x cells, with rucaparib 20 µM, 100% = cells with rucaparib alone) 117% | viability ([14]; at 0.000305 µM, OCI-P5x cells, without rucaparib) 109% | viability ([14]; at 0.00122 µM, OCI-C5x cells, with rucaparib 10 µM, 100% = cells with rucaparib alone) 103% | viability ([14]; at 0.00122 µM, OCI-C5x cells, without rucaparib) 117% | viability ([14]; at 0.00122 µM, OCI-P5x cells, with rucaparib 20 µM, 100% = cells with rucaparib alone) 115% | viability ([14]; at 0.00122 µM, OCI-P5x cells, without rucaparib) 111% | viability ([14]; at 0.00488 µM, OCI-C5x cells, without rucaparib) 111% | viability ([14]; at 0.00488 µM, OCI-P5x cells, with rucaparib 20 µM, 100% = cells with rucaparib alone) 113% | viability ([14]; at 0.00488 µM, OCI-P5x cells, without rucaparib) 112% | viability ([14]; at 0.0195 µM, OCI-C5x cells, with rucaparib 10 µM, 100% = cells with rucaparib alone) 106% | viability ([14]; at 0.0195 µM, OCI-C5x cells, without rucaparib) 125% | viability ([14]; at 0.0195 µM, OCI-P5x cells, with rucaparib 20 µM, 100% = cells with rucaparib alone) 115% | viability ([14]; at 0.0195 µM, OCI-P5x cells, without rucaparib) 111% | viability ([14]; at 0.0781 µM, OCI-C5x cells, without rucaparib) 115% | viability ([14]; at 0.0781 µM, OCI-P5x cells, with rucaparib 20 µM, 100% = cells with rucaparib alone) 112% | viability ([14]; at 0.0781 µM, OCI-P5x cells, without rucaparib) 110% | viability ([14]; at 0.313 µM, OCI-C5x cells, without rucaparib) 105% | viability ([14]; at 0.313 µM, OCI-P5x cells, with rucaparib 20 µM, 100% = cells with rucaparib alone) 109% | viability ([14]; at 0.313 µM, OCI-P5x cells, without rucaparib) 107% | viability ([14]; at 1.25 µM, OCI-C5x cells, without rucaparib) 118%
7210: cell count [13]
-3.29: SSMD [13]
-1.3: z-score [10, 20]

CCOc1cc(C(C)(C)C)ccc1C1=N[C@@](C)(c2ccc(Cl)cc2)[C@@](C)(c2ccc(Cl)cc2)N1C(=O)N1CCN(CC(=O)N2CCOCC2)CC1
active: AC50 [1] 11.5 µM | AC50 [3] 14.5 µM | AC50 [6] 10.3 µM
